Data from PMC7862700, “An all-to-all approach to the identification of sequence-specific readers for epigenetic DNA modifications on cytosine”.

Legend:
Experiment in all cases: DAPPL (digital affinity profiling via proximity ligation, sequencing); 10 mM Tris-HCl pH 7.5, 50 mM NaCl, 1 mM DTT, 4% glycerol, room temperature, 30 min; GST-TFs on glutathione beads, 16-mer random dsDNA library, 0.1% formaldehyde crosslink after washing; high values mean tight binding
[1] = target: T1, FEV (Homo sapiens, UniProt Q99581 1-238); settings: protein: recombinant; tags: N-terminal GST; dsDNA, one strand shown
T1 sequence: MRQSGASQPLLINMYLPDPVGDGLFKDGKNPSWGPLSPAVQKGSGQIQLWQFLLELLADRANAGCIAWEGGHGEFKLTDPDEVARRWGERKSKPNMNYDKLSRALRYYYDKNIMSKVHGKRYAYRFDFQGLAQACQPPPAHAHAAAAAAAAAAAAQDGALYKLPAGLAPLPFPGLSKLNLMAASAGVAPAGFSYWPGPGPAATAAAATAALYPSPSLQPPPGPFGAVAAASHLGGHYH
Procedure, shortened: (§1)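 The binding signal reported is, for every hexamer, its read frequency for a factor over its read frequency for the tag-only sample. Reads came from pools of yeast-expressed, GST-fused human transcription factors on glutathione beads, barcoded with DNA and mixed with that sample, which were incubated with 200 nmole of a random double-stranded 16-mer DNA library in Tris/NaCl/DTT/glycerol buffer at room temperature for 30 min. After washing, the pools were crosslinked with 0.1% formaldehyde, proximity-ligated with BsaI/T4 ligase for 1 h at 37 °C, PCR-amplified and sequenced on an Illumina NextSeq500.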

[2] = target: ETV5 (Homo sapiens, UniProt P41161 1-510); settings: protein: recombinant; tags: N-terminal GST; dsDNA, one strand shown
Procedure, shortened: as §1

[3] = target: HSF1 (Homo sapiens, UniProt Q00613 1-529); settings: protein: recombinant; tags: N-terminal GST; chain copies: 3; dsDNA, one strand shown
Procedure, shortened: as §1

[4] = target: T2, SPIC (Homo sapiens, UniProt Q8N5J4 1-248); settings: protein: recombinant; tags: N-terminal GST; dsDNA, one strand shown
T2 sequence: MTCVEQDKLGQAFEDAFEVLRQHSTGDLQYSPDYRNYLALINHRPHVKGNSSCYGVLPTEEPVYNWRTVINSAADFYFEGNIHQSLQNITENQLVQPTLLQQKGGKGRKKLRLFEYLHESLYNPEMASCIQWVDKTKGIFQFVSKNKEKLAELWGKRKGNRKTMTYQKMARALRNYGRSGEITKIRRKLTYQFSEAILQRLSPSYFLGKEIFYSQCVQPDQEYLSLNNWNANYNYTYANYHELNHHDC
Procedure, shortened: as §1

[5] = target: ELF4 (Homo sapiens, UniProt Q99607 1-663); settings: protein: recombinant; tags: N-terminal GST; dsDNA, one strand shown
Procedure, shortened: as §1

[6] = target: T3, ELK4 (Homo sapiens, UniProt P28324-2 1-405); settings: protein: recombinant; tags: N-terminal GST; dsDNA, one strand shown
T3 sequence: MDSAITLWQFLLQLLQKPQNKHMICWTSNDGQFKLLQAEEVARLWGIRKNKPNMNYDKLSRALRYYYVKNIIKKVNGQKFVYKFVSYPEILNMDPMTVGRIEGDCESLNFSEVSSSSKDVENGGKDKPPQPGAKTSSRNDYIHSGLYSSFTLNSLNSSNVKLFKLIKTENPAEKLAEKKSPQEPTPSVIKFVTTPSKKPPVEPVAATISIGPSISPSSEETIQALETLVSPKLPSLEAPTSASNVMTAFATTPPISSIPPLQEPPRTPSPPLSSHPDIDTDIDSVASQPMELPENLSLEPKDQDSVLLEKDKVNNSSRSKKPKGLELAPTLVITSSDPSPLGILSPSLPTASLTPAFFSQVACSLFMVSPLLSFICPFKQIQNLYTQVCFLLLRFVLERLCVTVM
Procedure, shortened: as §1

[7] = target: T4, ETV2 (Homo sapiens, UniProt O00321 1-342); settings: protein: recombinant; tags: N-terminal GST; dsDNA, one strand shown
T4 sequence: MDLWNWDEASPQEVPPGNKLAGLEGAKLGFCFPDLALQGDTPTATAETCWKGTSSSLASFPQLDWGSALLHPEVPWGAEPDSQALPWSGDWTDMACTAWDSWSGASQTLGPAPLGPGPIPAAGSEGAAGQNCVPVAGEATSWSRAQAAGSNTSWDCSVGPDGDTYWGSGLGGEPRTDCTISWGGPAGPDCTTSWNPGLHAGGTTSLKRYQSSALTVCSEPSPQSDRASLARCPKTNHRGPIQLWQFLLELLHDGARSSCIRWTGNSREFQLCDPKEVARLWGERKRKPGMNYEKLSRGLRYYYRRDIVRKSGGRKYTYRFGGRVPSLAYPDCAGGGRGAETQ
Procedure, shortened: as §1

[8] = target: T5, ELF3 (Homo sapiens, UniProt P78545 1-371); settings: protein: recombinant; tags: N-terminal GST; dsDNA, one strand shown
T5 sequence: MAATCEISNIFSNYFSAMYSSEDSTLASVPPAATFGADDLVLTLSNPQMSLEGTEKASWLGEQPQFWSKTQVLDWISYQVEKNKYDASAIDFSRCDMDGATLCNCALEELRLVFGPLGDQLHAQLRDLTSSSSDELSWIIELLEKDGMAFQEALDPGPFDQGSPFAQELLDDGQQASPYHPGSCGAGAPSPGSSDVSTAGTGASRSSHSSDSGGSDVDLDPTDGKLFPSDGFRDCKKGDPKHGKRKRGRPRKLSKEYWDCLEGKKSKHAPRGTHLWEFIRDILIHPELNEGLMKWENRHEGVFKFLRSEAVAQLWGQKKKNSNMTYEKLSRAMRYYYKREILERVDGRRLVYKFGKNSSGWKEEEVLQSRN
Procedure, shortened: as §1

[9] = target: ETV1 (Homo sapiens, UniProt P50549 1-477); settings: protein: recombinant; tags: N-terminal GST; dsDNA, one strand shown
Procedure, shortened: as §1

[10] = target: T6, ERF (Homo sapiens, UniProt P50548 1-548); settings: protein: recombinant; tags: N-terminal GST; dsDNA, one strand shown
T6 sequence: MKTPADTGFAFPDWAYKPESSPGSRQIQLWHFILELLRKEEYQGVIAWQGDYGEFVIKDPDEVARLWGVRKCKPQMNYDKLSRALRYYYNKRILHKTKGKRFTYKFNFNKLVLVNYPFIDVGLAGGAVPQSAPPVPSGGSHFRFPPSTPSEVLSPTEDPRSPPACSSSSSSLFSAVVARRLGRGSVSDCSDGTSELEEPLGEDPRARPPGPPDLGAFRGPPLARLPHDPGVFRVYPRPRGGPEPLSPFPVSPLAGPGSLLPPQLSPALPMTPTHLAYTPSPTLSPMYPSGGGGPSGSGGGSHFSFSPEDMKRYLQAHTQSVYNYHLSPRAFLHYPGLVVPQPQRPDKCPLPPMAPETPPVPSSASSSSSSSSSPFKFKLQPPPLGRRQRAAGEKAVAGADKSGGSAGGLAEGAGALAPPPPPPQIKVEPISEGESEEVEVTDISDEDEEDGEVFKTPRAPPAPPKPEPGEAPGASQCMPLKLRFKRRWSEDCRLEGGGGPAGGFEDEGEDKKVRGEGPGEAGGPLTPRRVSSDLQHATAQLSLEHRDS
Procedure, shortened: as §1

[11] = target: T7, ETV3L (Homo sapiens, UniProt Q6ZN32 1-361); settings: protein: recombinant; tags: N-terminal GST; dsDNA, one strand shown
T7 sequence: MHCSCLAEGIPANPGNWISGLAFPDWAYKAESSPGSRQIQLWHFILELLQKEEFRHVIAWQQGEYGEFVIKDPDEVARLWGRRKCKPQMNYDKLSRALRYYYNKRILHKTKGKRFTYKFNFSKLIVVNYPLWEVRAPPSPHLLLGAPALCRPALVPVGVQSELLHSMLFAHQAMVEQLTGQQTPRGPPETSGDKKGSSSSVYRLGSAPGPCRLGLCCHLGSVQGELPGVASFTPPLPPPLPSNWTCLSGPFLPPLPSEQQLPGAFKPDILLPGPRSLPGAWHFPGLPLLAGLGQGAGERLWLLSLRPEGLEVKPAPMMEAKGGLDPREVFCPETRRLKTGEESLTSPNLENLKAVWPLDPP
Procedure, shortened: as §1

[12] = target: T8, ETS2 (Homo sapiens, UniProt P15036 1-469); settings: protein: recombinant; tags: N-terminal GST; dsDNA, one strand shown
T8 sequence: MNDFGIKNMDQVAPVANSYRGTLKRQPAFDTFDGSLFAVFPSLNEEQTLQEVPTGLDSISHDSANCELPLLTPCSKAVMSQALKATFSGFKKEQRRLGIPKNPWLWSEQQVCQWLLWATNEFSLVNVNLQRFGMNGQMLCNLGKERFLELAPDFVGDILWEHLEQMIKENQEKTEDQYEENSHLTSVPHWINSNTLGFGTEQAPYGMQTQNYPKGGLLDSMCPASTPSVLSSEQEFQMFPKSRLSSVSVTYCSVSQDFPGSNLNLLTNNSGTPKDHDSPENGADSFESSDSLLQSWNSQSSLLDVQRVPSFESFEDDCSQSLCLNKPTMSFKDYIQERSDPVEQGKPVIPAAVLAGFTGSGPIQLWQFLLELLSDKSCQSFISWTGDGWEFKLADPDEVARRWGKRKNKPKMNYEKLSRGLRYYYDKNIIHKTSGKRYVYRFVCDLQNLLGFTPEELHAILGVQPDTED
Procedure, shortened: as §1

[13] = target: T9, SPDEF (Homo sapiens, UniProt O95238 1-335); settings: protein: recombinant; tags: N-terminal GST; dsDNA, one strand shown
T9 sequence: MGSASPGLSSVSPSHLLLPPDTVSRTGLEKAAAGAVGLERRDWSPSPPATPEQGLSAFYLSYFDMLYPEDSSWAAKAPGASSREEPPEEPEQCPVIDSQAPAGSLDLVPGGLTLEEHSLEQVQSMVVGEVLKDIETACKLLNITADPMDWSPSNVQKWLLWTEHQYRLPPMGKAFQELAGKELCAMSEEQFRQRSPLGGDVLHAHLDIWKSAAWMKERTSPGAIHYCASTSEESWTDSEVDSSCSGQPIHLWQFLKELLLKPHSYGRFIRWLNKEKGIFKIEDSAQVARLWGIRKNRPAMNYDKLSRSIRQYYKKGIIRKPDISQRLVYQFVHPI
Procedure, shortened: as §1

[14] = target: T10, ETV7 (Homo sapiens, UniProt Q9Y603 1-341); settings: protein: recombinant; tags: N-terminal GST; dsDNA, one strand shown
T10 sequence: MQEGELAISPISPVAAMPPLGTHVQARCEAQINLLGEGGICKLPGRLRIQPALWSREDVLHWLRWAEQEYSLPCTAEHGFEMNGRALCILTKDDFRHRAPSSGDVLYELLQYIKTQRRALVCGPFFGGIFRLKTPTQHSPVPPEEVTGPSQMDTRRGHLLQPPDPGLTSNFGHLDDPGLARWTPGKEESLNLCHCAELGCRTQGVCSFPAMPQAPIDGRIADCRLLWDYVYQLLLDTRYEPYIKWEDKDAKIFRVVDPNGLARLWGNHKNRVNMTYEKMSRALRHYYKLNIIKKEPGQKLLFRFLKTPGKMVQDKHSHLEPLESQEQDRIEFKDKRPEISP
Procedure, shortened: as §1

[15] = target: T11, ELF5 (Homo sapiens, UniProt Q9UKW6-2 1-255); settings: protein: recombinant; tags: N-terminal GST; dsDNA, one strand shown
T11 sequence: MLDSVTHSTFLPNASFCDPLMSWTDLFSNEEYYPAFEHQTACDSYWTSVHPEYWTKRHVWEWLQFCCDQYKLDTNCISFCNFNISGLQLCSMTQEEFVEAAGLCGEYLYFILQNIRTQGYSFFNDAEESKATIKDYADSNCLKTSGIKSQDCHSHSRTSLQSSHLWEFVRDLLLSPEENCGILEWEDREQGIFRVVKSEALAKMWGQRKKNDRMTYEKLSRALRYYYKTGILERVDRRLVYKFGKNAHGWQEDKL
Procedure, shortened: as §1

[16] = target: T12, ETV3 (Homo sapiens, UniProt P41162-2 1-143); settings: protein: recombinant; tags: N-terminal GST; dsDNA, one strand shown
T12 sequence: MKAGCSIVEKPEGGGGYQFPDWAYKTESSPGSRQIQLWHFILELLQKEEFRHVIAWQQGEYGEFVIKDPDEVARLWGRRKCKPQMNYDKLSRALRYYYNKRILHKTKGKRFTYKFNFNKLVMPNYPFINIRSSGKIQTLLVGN
Procedure, shortened: as §1

[17] = target: ETV6 (Homo sapiens, UniProt P41212 1-452); settings: protein: recombinant; tags: N-terminal GST; dsDNA, one strand shown
Procedure, shortened: as §1

ETV5, sequence (P41161 whole entry): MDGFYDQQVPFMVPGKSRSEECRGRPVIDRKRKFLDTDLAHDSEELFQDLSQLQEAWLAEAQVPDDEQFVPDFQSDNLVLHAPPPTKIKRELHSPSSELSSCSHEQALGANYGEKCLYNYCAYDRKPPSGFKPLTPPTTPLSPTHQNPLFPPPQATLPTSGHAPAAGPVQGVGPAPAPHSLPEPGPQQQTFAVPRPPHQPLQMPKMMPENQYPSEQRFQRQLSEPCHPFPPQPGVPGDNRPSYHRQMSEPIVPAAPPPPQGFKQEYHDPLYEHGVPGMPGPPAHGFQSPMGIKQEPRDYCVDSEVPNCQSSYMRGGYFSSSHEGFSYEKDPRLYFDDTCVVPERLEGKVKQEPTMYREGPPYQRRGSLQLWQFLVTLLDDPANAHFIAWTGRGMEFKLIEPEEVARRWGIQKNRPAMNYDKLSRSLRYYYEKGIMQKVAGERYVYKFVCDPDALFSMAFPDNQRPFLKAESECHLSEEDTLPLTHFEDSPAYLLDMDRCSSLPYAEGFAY
ETV1, sequence (P50549 whole entry): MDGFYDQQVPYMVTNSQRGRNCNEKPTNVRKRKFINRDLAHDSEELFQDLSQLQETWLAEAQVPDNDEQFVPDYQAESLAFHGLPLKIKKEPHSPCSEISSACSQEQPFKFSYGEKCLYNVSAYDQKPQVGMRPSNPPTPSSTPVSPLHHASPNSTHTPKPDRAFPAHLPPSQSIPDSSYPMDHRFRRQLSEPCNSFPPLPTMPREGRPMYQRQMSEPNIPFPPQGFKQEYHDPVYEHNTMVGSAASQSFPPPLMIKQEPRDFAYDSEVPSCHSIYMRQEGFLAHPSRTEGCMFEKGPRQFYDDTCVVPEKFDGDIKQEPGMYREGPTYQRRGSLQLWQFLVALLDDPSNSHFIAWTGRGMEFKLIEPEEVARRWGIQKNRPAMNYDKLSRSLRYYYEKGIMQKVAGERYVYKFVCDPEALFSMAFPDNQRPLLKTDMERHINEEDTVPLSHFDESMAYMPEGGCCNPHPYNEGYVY
ETV6, sequence (P41212 whole entry): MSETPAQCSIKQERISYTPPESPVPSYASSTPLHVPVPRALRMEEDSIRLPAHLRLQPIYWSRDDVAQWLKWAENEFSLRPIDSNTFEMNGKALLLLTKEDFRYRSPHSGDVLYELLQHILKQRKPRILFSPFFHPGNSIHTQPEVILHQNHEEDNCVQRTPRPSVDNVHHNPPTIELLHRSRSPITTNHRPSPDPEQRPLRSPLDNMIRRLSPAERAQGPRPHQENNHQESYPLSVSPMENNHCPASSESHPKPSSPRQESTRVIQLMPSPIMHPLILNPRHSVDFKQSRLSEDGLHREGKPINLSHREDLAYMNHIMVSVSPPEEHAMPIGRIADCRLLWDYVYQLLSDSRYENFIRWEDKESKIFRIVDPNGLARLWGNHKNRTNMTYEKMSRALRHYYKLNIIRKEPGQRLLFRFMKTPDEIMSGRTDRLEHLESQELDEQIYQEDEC
ELF4, sequence (Q99607 whole entry): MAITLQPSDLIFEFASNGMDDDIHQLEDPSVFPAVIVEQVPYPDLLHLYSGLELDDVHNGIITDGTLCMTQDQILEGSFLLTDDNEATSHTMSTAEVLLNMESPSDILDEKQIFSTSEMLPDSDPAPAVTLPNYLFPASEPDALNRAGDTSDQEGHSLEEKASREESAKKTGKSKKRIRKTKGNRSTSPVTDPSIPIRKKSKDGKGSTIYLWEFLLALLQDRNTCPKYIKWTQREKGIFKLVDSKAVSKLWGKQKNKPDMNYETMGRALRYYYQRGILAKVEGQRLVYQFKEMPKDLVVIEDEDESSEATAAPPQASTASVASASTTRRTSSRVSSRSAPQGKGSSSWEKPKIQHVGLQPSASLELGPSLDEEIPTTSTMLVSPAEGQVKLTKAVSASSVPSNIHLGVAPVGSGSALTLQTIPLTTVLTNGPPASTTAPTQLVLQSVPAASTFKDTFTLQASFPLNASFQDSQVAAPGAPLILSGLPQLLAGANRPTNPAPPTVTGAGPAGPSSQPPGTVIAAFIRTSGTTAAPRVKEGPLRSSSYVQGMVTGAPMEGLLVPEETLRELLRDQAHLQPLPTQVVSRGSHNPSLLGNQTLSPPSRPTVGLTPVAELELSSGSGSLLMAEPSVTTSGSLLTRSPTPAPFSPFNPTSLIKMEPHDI
HSF1, sequence (Q00613 whole entry): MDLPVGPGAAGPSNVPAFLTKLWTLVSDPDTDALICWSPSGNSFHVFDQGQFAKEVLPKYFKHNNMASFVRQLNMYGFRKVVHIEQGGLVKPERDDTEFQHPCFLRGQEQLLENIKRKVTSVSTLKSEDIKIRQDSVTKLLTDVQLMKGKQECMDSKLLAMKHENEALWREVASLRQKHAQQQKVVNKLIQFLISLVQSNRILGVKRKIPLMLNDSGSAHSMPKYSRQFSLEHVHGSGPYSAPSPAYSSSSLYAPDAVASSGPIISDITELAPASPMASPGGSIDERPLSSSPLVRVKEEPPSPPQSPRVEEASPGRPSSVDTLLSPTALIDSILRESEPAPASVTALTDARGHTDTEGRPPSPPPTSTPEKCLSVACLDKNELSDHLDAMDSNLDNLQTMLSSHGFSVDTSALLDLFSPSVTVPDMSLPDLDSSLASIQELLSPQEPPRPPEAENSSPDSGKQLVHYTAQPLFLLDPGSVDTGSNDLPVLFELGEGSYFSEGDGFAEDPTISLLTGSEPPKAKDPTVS

Sequence	binding signal [1]	binding signal [2]	binding signal [3]	binding signal [4]	binding signal [5]	binding signal [6]	binding signal [7]	binding signal [8]	binding signal [9]	binding signal [10]	binding signal [11]	binding signal [12]	binding signal [13]	binding signal [14]	binding signal [15]	binding signal [16]	binding signal [17]
GAACCC	1.17 fold enrichment (6-mer frequency, TF over GST control)	1.2 fold enrichment (6-mer frequency, TF over GST control)	1.03 fold enrichment (6-mer frequency, TF over GST control)	1.29 fold enrichment (6-mer frequency, TF over GST control)	1.22 fold enrichment (6-mer frequency, TF over GST control)	1.2 fold enrichment (6-mer frequency, TF over GST control)	1 fold enrichment (6-mer frequency, TF over GST control)	1.05 fold enrichment (6-mer frequency, TF over GST control)	1.19 fold enrichment (6-mer frequency, TF over GST control)	1.03 fold enrichment (6-mer frequency, TF over GST control)	1.19 fold enrichment (6-mer frequency, TF over GST control)	1.13 fold enrichment (6-mer frequency, TF over GST control)	1.17 fold enrichment (6-mer frequency, TF over GST control)	1.16 fold enrichment (6-mer frequency, TF over GST control)	1.14 fold enrichment (6-mer frequency, TF over GST control)	1.07 fold enrichment (6-mer frequency, TF over GST control)	1.21 fold enrichment (6-mer frequency, TF over GST control)
GGAACT	1.72 fold enrichment (6-mer frequency, TF over GST control)	1.96 fold enrichment (6-mer frequency, TF over GST control)	1.31 fold enrichment (6-mer frequency, TF over GST control)	2.08 fold enrichment (6-mer frequency, TF over GST control)	1.55 fold enrichment (6-mer frequency, TF over GST control)	1.49 fold enrichment (6-mer frequency, TF over GST control)	1.89 fold enrichment (6-mer frequency, TF over GST control)	1.87 fold enrichment (6-mer frequency, TF over GST control)	2.03 fold enrichment (6-mer frequency, TF over GST control)	1.48 fold enrichment (6-mer frequency, TF over GST control)	1.71 fold enrichment (6-mer frequency, TF over GST control)	1.88 fold enrichment (6-mer frequency, TF over GST control)	1.94 fold enrichment (6-mer frequency, TF over GST control)	1.56 fold enrichment (6-mer frequency, TF over GST control)	2.25 fold enrichment (6-mer frequency, TF over GST control)	1.93 fold enrichment (6-mer frequency, TF over GST control)	1.84 fold enrichment (6-mer frequency, TF over GST control)
